An excerpt weighted towards active compounds, which were near 19% of everything screened.
HT1080 IDH1KD tx = qHTS for induction of synthetic lethality in tumor cells producing 2HG: qHTS for the HT-1080-IDH1KD cell line; HT-1080 IDH1 knockdown viability, ATP luminescence, 48 h; Potency, µM (doses to about 46.1 µM), hits mostly cytotoxic; hit rate 2% among 360,000
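In this qHTS, HT-1080 cells depleted of IDH1 are exposed for 48 h at 37 °C to compound titrations. Toxicity is scored from CellTiter-Glo luminescence, with DMSO as full viability and medium alone as none.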
TDP1 cell CPT = qHTS for Inhibitors of human tyrosyl-DNA phosphodiesterase 1 (TDP1): qHTS in cells in presence of CPT. AID 686979, 2013. hit rate 12% among 420,000. Potency, µM (highest dose often 46.2 µM), actives largely listed as inhibitors. chicken DT40 Tdp1-/-;hTDP1 cells + 20 nM CPT, ATP luminescence, 48 h; also: nearly all actives have a fitted effect of over 55% in size
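Cell growth measured by CellTiter-Glo luminescence after a minimum 48 h, 37 C compound exposure with 20 nM CPT in Tdp1-knockout DT40 cells stably expressing hTDP1, seeded 400/well; qHTS titration format.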
KB-3-1 tox = qHTS assay for MDR1-selective chemotherapeutics: Primary screen using the parental adenocarcinoma cell KB-3-1 | KB-3-1 viability, CellTiter-Glo ATP luminescence, 72 h | Potency, µM (doses to about 46.1 µM), most hits filed as cytotoxic | hit rate 1.4% among 400,000 | AID 1347075, 2019; also: nearly all actives have a fitted effect of over 60% in size
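KB-3-1 cells, DMEM (no phenol red) + 10% FBS; compound by pin transfer, 72 h, 37 °C. Readout: CellTiter-Glo luminescence after 10 min. Data normalized, curve-fitted.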
KB-V1 MDR tox = qHTS assay for MDR1-selective chemotherapeutics: Primary screen using the drug-selected MDR subline cells KB-V1; hit rate 3.4% among 400,000; KB-V1 MDR cells viability, CellTiter-Glo, 72 h; Potency, µM (highest dose often 46.1 µM), actives largely listed as cytotoxic; also: nearly all actives have a fitted effect of over 60% in size
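KB-V1, DMEM (no phenol red) + 10% FBS; cpd pin-transferred, titration series; 72 h, 37 degrees C; CellTiter-Glo, luminescence. Data normalized, curve-fit.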
HT1080NT lethal = qHTS for induction of synthetic lethality in tumor cells producing 2HG: qHTS for the HT-1080-NT fibrosarcoma cell line. hit rate 1.6% among 360,000. HT-1080-NT fibrosarcoma viability, CellTiter-Glo ATP luminescence, 48 h. Potency, µM (doses to about 46.1 µM), most hits filed as cytotoxic;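 also: NT is the 2HG producing partner of a matched IDH1 knockdown line; nearly all actives have a fitted effect of over 55% in size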
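Compounds were tested in concentration-response format on HT-1080-NT cells for 48 hours at 37 degrees C. Cell viability came from CellTiter-Glo luminescence; curves were classified by r2, response magnitude and activity.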
TDP1 cell noCPT = qHTS for Inhibitors of human tyrosyl-DNA phosphodiesterase 1 (TDP1): qHTS in cells in absence of CPT; AID 686978, 2013; hit rate 15% among 420,000; DT40 Tdp1-/- hTDP1 cells, no CPT, ATP luminescence, 48 h; Potency, µM (top dose mostly 46.2 µM), most hits filed as inhibitors; also: nearly all actives have a fitted effect of over 55% in size
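A cellular qHTS used chicken DT40 cells lacking endogenous Tdp1 but carrying stably transfected human TDP1. Compounds were applied without camptothecin, and cell growth kinetics were judged by ATP-dependent luminescence after ≥48 hr.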
Numbers stand for hits; 0 = inactive; ? = inconclusive; - = no result shown; [ ] = dose if it differs, or a comment. Calls follow the shape of the dose curve; as a rule, active = well fitted curve in the direction sought with a large enough effect; inconclusive = small, poorly fitted or top-dose-only effect, or another doubt; inactive = no such curve, though single readings can be large; an effect the other way counts as inactive or inconclusive.

SMILES	HT1080 IDH1KD tx	TDP1 cell CPT	KB-3-1 tox	KB-V1 MDR tox	HT1080NT lethal	TDP1 cell noCPT
CCN(CC)c1nc2c(S(=O)(=O)c3ccc(C)cc3)nnn2c2ccsc12	-	0	0	0	-	0
O=C(NCCCN1CCN(c2ccccc2F)CC1)c1ccc2nc(N3CCCCC3)sc2c1	-	?	0	0	-	?
CC(=NCc1cccc(Cl)c1)c1nc(-c2ccco2)oc1O	0	0	5.8µM	0	0	?
O=C(CCn1c(=O)c2ccccc2n(Cc2ccc(F)cc2Cl)c1=O)NCc1ccc2c(c1)OCO2	-	0	0	0	-	?
Cn1c(C(=O)O)c(CC(=O)N2CCC(Cc3ccccc3)CC2)c2ccccc21	0	0	0	0	0	0
O=C(NC(=S)N1CCN(c2nc(-c3ccccc3)cs2)CC1)c1cccnc1	0	?	0	20.6µM	0	?
C[C@@H](O)[C@H]1C(=O)N2C(C(=O)O)=C(S[C@@H]3CN[C@H](C(=O)N(C)C)C3)[C@H](C)[C@H]12	-	0	-	-	-	0
Cc1ccnc(NC(=O)C2CCCN(c3ncnc4c3nc3n4CCCCC3)C2)c1 (centres undefined)	0	0	0	0	0	?
C=CCn1c(-c2ccccc2)c[nH]c1=S	0	25.9µM	?	?	0	?
Cc1cccc(-c2nc(C)c(CCNC(=O)C(=O)Nc3ccccc3C#N)s2)c1	-	-	0	?	-	-
CC1CCC/C(=N\NC(=S)Nc2ccccc2)C1 (centres undefined)	0	8.2µM	0	0	0	10.3µM
CS(=O)(=O)Nc1ccc(C2=NN(C(=O)C3CCCCC3)C(c3cccs3)C2)cc1 (centres undefined)	?	?	0	?	0	23µM
COC(=O)C(C)N1C(=O)S/C(=C/c2cc(C)n(C(C)C)c2C)C1=O (centres undefined)	0	16µM	?	4.1µM	0	?
O=S(=O)(/N=C(/Sc1ccccc1)c1ccccc1)c1ccc(Cl)cc1	-	?	?	?	-	16µM
Cc1ccc2nc(SCC(=O)NCc3ccccc3)nc(=O)n2c1	0	0	0	0	0	?
COc1cc(-c2noc(C)n2)cc(OC)c1OC	0	0	0	0	0	0
O=C(Cn1nc(-c2ccccc2)c2ccccc2c1=O)NCCO	0	0	0	0	0	0
CCOC(=O)C(C)N1C(=O)S/C(=C/c2cc(C)n(-c3ccccn3)c2C)C1=O (centres undefined)	0	?	0	?	0	16µM
O=S1(=O)CC(N2CCN(Cc3ccccc3F)CC2)CN1Cc1cn(Cc2ccc(C(F)(F)F)cc2)nn1 (centres undefined)	?	13µM	?	?	0	9.2µM
Cc1ccc(NC(=O)Cn2c(O)c(N=NC(N)=S)c3ccccc32)cc1	?	?	0	0	?	?
CNC(=O)COC(=O)c1cccnc1SC	0	0	0	0	0	0
Cc1nc2ncnn2c(C)c1CCC(=O)NCCCN1CCN(c2cccc(Cl)c2)CC1	0	0	0	0	0	0
CC1CCCN(CCC(=O)c2ccccc2)C1 (centres undefined)	0	4.6µM	0	0	0	10µM
Cc1ccc(C(=O)CSc2nnc3c4ccccc4nc(C(C)(C)C)n23)cc1	0	?	23.1µM	?	0	11.6µM
COc1cccc(N=Nc2ccc3cccnc3c2O)c1	?	0.581µM	0	0	0	1.16µM
SMILES	HT1080 IDH1KD tx	TDP1 cell CPT	KB-3-1 tox	KB-V1 MDR tox	HT1080NT lethal	TDP1 cell noCPT
CC(=O)N(C)C(c1ccc(N(C)C)cc1)c1nnnn1-c1c(C)cccc1C (centres undefined)	0	0	0	0	0	0
Cc1nc2cc3nc(C(F)(F)F)[nH]c3cc2[nH]1	0	?	0	0	0	?
CCC(=O)N1N=C(c2ccc(NS(=O)(=O)c3ccc(C)cc3)cc2)CC1c1ccco1 (centres undefined)	?	?	?	0	?	13µM
CCOc1cc(CO)cc(Br)c1OCC(=O)O	0	0	0	0	0	0
CSc1nn(Cc2ccccc2C)c(NC(C)=O)c1S(=O)(=O)c1ccc(C)cc1	-	?	0	0	-	15µM
CCOC(=O)C1=C(CN2CCN(c3ccccc3OC)CC2)NC(=O)NC1c1ccccc1 (centres undefined)	-	?	0	0	-	?
NC(=S)NNC(=O)c1cccc(Cl)c1	0	0	0	0	0	?
Cc1cccc(N2CCN(C(=O)c3sc4nc5n(c(=O)c4c3C)CCC5)CC2C)c1 (centres undefined)	-	16µM	0	0	-	13µM
COc1ccccc1CNC(=O)C1CCN(Cc2nc(-c3ccc(OC)c(OC)c3)oc2C)CC1	-	0	0	0	-	?
COc1cc(C(=O)N/N=C/c2ccc(OC(=O)c3ccccc3)c(OC)c2)ccc1O	0	0	?	0	0	0
CSc1cccc(NS(=O)(=O)c2ccc3c(c2)oc(=O)n3C)c1	0	23µM	?	0	0	?
NC(=O)c1c(-c2ccc(Cl)cc2Cl)csc1NC(=O)Cc1ccccc1	?	8.2µM	?	?	?	9.2µM
COc1ccccc1NC(=O)CN1CCN(CC(=O)Nc2cc(C)ccc2OC)CC1	0	0	0	0	0	0
CCOC(=O)N1CCc2c(sc(NCc3ccc(N(C)C)cc3)c2C(=O)Nc2ccc(OC)cc2)C1	-	21µM	-	-	-	?
CN(C)S(=O)(=O)c1ccc(C(=O)Nc2nc(-c3cccs3)cs2)cc1	0	20.6µM	0	0	0	?
CCOc1ccc(-n2nc3ccc(NC(=O)CC)cc3n2)cc1	?	0	0	0	?	0
Cc1ccc(OCC(=O)N(Cc2ccco2)c2ccccn2)cc1	-	?	-	-	-	0
C/C(=N\NC(=S)NC1CCCCC1)c1ccccc1	0	?	16.4µM	0	0	29.1µM
Cc1ccc(NC(=O)CCNS(=O)(=O)c2ccc3c(c2)CCN3C(=O)C2CC2)c(Cl)c1	-	5.2µM	0	0	-	4.1µM
COc1ccc2c(CC(=O)NCCN3C(=O)S/C(=C\c4cccnc4)C3=O)coc2c1	0	?	0	0	0	?
Cc1cc(C)c(S(N)(=O)=O)c(C)c1N(C)S(=O)(=O)c1ccc(Cl)cc1	0	?	0	0	0	?
CCOC(=O)c1oc2ccccc2c1NC(=O)Cc1cccs1	?	0	0	15µM	0	0
COC(=O)CCC(=O)NC(=S)Nc1sc(C)c(C)c1C(N)=O	0.33µM	0.16µM	0.65µM	1.6µM	?	0.15µM
